This passage reports Potency and viability (% of DMSO control) results from PubChem BioAssay (NCATS).

Inconclusive results are not listed. Activity calls are given as the source filed them. Calls follow the shape of the dose curve; as a rule, active = well fitted cell-killing curve with a large enough effect; inconclusive = small, poorly fitted or top-dose-only effect, or effect the other way; inactive = no such curve, though single readings can be large or run the other way.

A short description of assay [1]: Quantitative High-Throughput drug screen in 47 multiple myeloma cell lines against the NCATS MIPE library collection: XG6_PLB cell viability assay (AID 1919865). Also: nearly all actives have a fitted effect of over 40% in size. Put shortly: (§1)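 Readout: median RLU from CellTiter-Glo after 5 min at room temperature. Preceding step was 48 h drug treatment of 500 cells/well at 37 °C, 5% CO2, with DMSO-only and media-only control wells.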

A short description of assay [2]: Quantitative High-Throughput drug screen in 47 multiple myeloma cell lines against the NCATS MIPE library collection: XG1_PLB cell viability assay (AID 1919866). Also: nearly all actives have a fitted effect of over 35% in size. Put shortly:
as §1

Assay [3] is described as follows: Quantitative High-Throughput drug screen in 47 multiple myeloma cell lines against the NCATS MIPE library collection: VP6_DJ cell viability assay (AID 1919867). Also: nearly all actives have a fitted effect of over 40% in size. An outline of the steps: as §1
The nature of assay [4]: Quantitative High-Throughput drug screen in 47 multiple myeloma cell lines against the NCATS MIPE library collection: UTMC2_PLB cell viability assay (AID 1919868). Also: nearly all actives have a fitted effect of over 55% in size. The conditions noted are these: CellTiter-Glo ATP luminescence, 48 h; viability (% of DMSO control): at 45.8 µM (top of the series). Put shortly: as §1
Assay [5] is described as follows: Quantitative High-Throughput drug screen in 47 multiple myeloma cell lines against the NCATS MIPE library collection: PE2_PLB cell viability assay (AID 1919869). Also: nearly all actives have a fitted effect of over 35% in size. An outline of the steps: as §1
Assay [6] can be described thus: Quantitative High-Throughput drug screen in 47 multiple myeloma cell lines against the NCATS MIPE library collection: PCM6_Riken cell viability assay (AID 1919870). Also: nearly all actives have a fitted effect of over 30% in size. Put shortly: as §1
Assay [7] is described as follows: Quantitative High-Throughput drug screen in 47 multiple myeloma cell lines against the NCATS MIPE library collection: RPMI8226_ATCC cell viability assay (AID 1919871). Also: nearly all actives have a fitted effect of over 30% in size. Put shortly: as §1
Assay [8] can be described thus: Quantitative High-Throughput drug screen in 47 multiple myeloma cell lines against the NCATS MIPE library collection: OPM2_DSMZ cell viability assay (AID 1919872). Also: nearly all actives have a fitted effect of over 30% in size. An outline of the steps:
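Myeloma cell lines, 500 cells per well, exposed to MIPE 4.0 library compounds for 48 h at 37C, 5% CO2. Viability from ATP by CellTiter-Glo luminescence; normalised to DMSO (100%) and media-only (0%) wells.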

A short description of assay [9]: Quantitative High-Throughput drug screen in 47 multiple myeloma cell lines against the NCATS MIPE library collection: KMS11_JCRBsus cell viability assay (AID 1919873). Also: nearly all actives have a fitted effect of over 50% in size. An outline of the steps:
as §1

The nature of assay [10]: Quantitative High-Throughput drug screen in 47 multiple myeloma cell lines against the NCATS MIPE library collection: U266_ATCC cell viability assay (AID 1919864). Also: nearly all actives have a fitted effect of over 35% in size. An outline of the steps:
as §1
Potency is read from the fitted curve at half-maximal effect.

Regarding `CC(C=CC(=O)NO)=C[C@@H](C)C(=O)c1ccc(N(C)C)cc1`, the Potency is 469 nM (active) in assay [1]; 332 nM (active) in assay [2]; 372 nM (active) in assay [3]; 235 nM (active) in [4]; 590 nM (active) in assay [5]; 469 nM (active) in assay [6]. Further, the Potency in [7] was 332 nM (active); in assay [8] it was 833 nM (active); in assay [9], 235 nM (active).
Take `O=C1c2cccc(O)c2C(=O)c2c(O)cc(CO)cc21`: the Potency result in assay [10], in assay [2], in assay [5], in assay [6], in assay [8] and in assay [9] was “inactive” throughout. Further, the Potency in assay [7] is 16600 nM (active).
As to `Cc1cc(-c2nnc3n2CCCCC3)c(C)n1-c1ccccc1`, the Potency result in assay [10], in [3], in assay [4], in assay [5] and in assay [9] was “inactive” throughout.
For `O=C1NCCc2[nH]c(-c3ccncc3)cc21`, the Potency in assay [1] was 1870 nM (active); in assay [2] it was 2090 nM (active); in [3], 3720 nM (active); in assay [4], 3720 nM (active); in [5] it was 1870 nM (active); in assay [6], 1660 nM (active). Besides, the figures for the Potency in [7], in [8] and in assay [9] were 16600 nM (active), 14800 nM (active) and 5260 nM (active), respectively.
Consider `CCOc1cc2c(c(F)c1OCC)C(=N)N(CC(=O)c1cc(N3CCOCC3)c(OC)c(C(C)(C)C)c1)C2`, for which the Potency was 9350 nM (active) in assay [1]; 8330 nM (active) in assay [2]; 9350 nM (active) in assay [3]; 7430 nM (active) in assay [4]; 20900 nM (active) in [5]; 7430 nM (active) in assay [6]. Also, the figures for the Potency in [7], in [8] and in assay [9] were 18700 nM (active), 18700 nM (active) and 7430 nM (active), respectively.
Take `COc1cc(C(C)C)c(Oc2cnc(NC(CO)CO)nc2N)cc1I`: the Potency in [10] was 1480 nM (active); in [5], 7430 nM (active); in assay [7], 3320 nM (active). Also, the viability (% of DMSO control) in assay [4] is 201% (active). The Potency result in assay [6], in assay [8] and in assay [9] was “inactive” each time.
As for `C[C@H](O)[C@@H]1C(=O)N2C(C(=O)O)=C(S[C@@H]3CN[C@H](CNS(N)(=O)=O)C3)[C@@H](C)[C@@H]12`, the Potency result in [10], in [3], in assay [4], in assay [6], in assay [8] and in [9] was “inactive” each time.
Regarding `CC(C)OC(=O)[C@H](C)N[P@](=O)(OC[C@H]1O[C@@H](n2ccc(=O)[nH]c2=O)[C@](C)(F)[C@H]1O)Oc1ccccc1`, the Potency result in assay [10], in assay [6], in [7], in assay [8] and in assay [9] was “inactive” in each case.
Consider `Cc1ccc([N+](=O)[O-])cc1S(=O)(=O)N(C)N=Cc1cnc2ccc(Br)cn12`, for which the Potency in [10] was 20.9 nM (active); in assay [5] it was 7.4 nM (active); in [7], 46.9 nM (active); in [8], 59 nM (active); in assay [9] it was 6.6 nM (active).
For the compound `CCOC(=O)N1CCN([N+]([O-])=NOc2ccc([N+](=O)[O-])cc2C#N)CC1`, the Potency in assay [10] is 833 nM (active); in assay [3], 743 nM (active); in assay [4], 526 nM (active); in [5], 743 nM (active); in [6], 469 nM (active); in assay [7], 1050 nM (active). The Potency in [8] is 935 nM (active); in assay [9], 662 nM (active).
With `Oc1cc(-c2nc(-c3ccccc3)[nH]c2-c2ccncc2)ccc1Cl`, the Potency is 2350 nM (active) in [1]; 2350 nM (active) in [2]; 3720 nM (active) in assay [3]; 7430 nM (active) in assay [4]; 5260 nM (active) in [5]; 2960 nM (active) in assay [6]. Also, the Potency in assay [7] is 16600 nM (active); in [9], 14800 nM (active).
Turning to `CCc1cc(C(C)=NOCc2ccc(C3CCCCC3)c(C(F)(F)F)c2)ccc1CN1CC(C(=O)O)C1`, the Potency entry in assay [10] and in assay [9] was “inactive” in each case. Further, the Potency in assay [3] and in assay [6] was 11800 nM (active) throughout.
Regarding `CNC(=O)Nc1ccc(-c2nc(N3CC4CCC(C3)O4)c3cnn(C4CCC5(CC4)OCCO5)c3n2)cc1`, the Potency in assay [10] was 14.8 nM (active); in assay [6], 66.2 nM (active); in assay [8], 20.9 nM (active).
Turning to `Nc1ccn(C[C@@H](CO)OCP(=O)(O)O)c(=O)n1`, the Potency result in [10], in assay [3] and in [7] was “inactive” each time.
On to `CC(N[C@H]1CCCC[C@H]1NC(=O)c1ccc(Cl)cc1)c1cccc2ccccc12` (stereo not given in full), for which the Potency result in assay [10], in assay [7] and in [8] was “inactive” in each case.
Consider `C[C@]12CCC(=O)C=C1[C@@H]1CC1[C@H]1[C@H]3[C@@H]4C[C@H]4[C@@]4(CCC(=O)O4)[C@@]3(C)CC[C@H]12` (stereo not given in full), for which the Potency entry in assay [10], in assay [3], in assay [5], in [6] and in assay [8] was “inactive” each time. The Potency in assay [7] was 18700 nM (active).
For `CC1(C)O[C@@H]2C[C@H]3[C@@H]4CCC5=CC(=O)C=C[C@]5(C)[C@@H]4[C@@H](O)C[C@]3(C)[C@]2(C(=O)CO)O1`, the Potency result in assay [10], in assay [5] and in assay [8] was “inactive” each time. For the same compound, the figures for the Potency in assay [3] and in [9] were 18700 nM (active) and 33.2 nM (active), respectively.
Turning to `C[C@](Cc1c[nH]c2ccccc12)(NC(=O)OC1C2CC3CC(C2)CC1C3)C(=O)NC[C@H](NC(=O)CCC(=O)O)c1ccccc1` (stereo not given in full), the Potency entry in assay [10], in assay [5], in assay [7], in assay [8] and in [9] was “inactive” each time.
Regarding `COC(=O)C=CC(=O)OC`, the Potency in assay [1] was 1320 nM (active); in assay [2] it was 1320 nM (active); in [3] it was 2640 nM (active); in assay [4] it was 2350 nM (active); in [5], 5260 nM (active); in assay [6], 3320 nM (active). The Potency result in [7], in assay [8] and in assay [9] was “inactive” throughout.
On to `Cc1ccc2nc(NCCN)c3ncc(C)n3c2c1`, for which the Potency in assay [1] is 1870 nM (active); in assay [2], 2350 nM (active); in assay [3], 5260 nM (active); in [4], 4690 nM (active); in [5], 9350 nM (active); in [6], 2640 nM (active). The Potency is 6620 nM (active) in [7], 11800 nM (active) in assay [8] and 3720 nM (active) in assay [9].
